According to PubChem BioAssay (NCATS):
Results filed as inconclusive are left out. A number with no mark means an inactive call. Calls follow the shape of the dose curve; as a rule, active = well fitted inhibition curve with a large enough effect; inconclusive = small, poorly fitted or top-dose-only effect; inactive = no such curve, though single readings can be large or run the other way.

Experiment: Primary qHTS for small molecule stabilizers of the endoplasmic reticulum resident proteome: Secreted ER Calcium Modulated Protein (SERCaMP) assay (AID 1508630)
Settings: SH-SY5Y GLuc-SERCaMP (Gaussia luciferase released on ER calcium loss) secretion, thapsigargin, luminescence; series mostly up to 38.4 µM; activity change, negative = inhibition: at the top concentration
Excerpt: Assay Provider: Brandon K. Harvey Ph.D.
National Institute on Drug Abuse, National Institutes of Health, Baltimore, MD
Endoplasmic reticulum (ER) dysregulation is associated with human pathologies including neurodegenerative, cardiovascular, muscular, and diabetic conditions. Maintenance of ER calcium is critical for functions of the ER and its depletion can lead to loss of ER resident proteins, in a process termed exodosis. Therapeutic compounds capable of attenuating the redistribution of ER proteins under pathological conditions may slow or stop disease progression. To identify such compounds, we performed a quantitative high-throughput screen (qHTS) using the SERCaMP assay, which monitors secretion of ER resident proteins triggered by calcium depletion.
SERCaMP was initially developed as a reporter of ER calcium homeostasis using a Gaussia luciferase with a modified signal peptide and carboxy-terminus (GLuc-SERCaMP), modifications that confer secretion of the reporter in response to ER calcium depletion (Henderson et al., 2014). The assay was used to screen 9,501 compounds, including a collection of drugs approved by the FDA (US), EMA (EU), NHI (Japan), and HC (Canada) regulatory agencies (Huang et al., 2011). Since the SERCaMP reporter reflects the exodosis phenomenon (Trychta et al., 2018a), compounds identified in the screen have the potential to prevent exodosis by different mechanisms such as stabilizing ER calcium or augmenting ERS retrieval.
1. Henderson, M.J., Wires, E.S., Trychta, K.A., Richie, C.T., and Harvey, B.K. (2014). SERCaMP: a carboxy-terminal protein modification that enables monitoring of ER calcium homeostasis. Mol Biol Cell 25, 2828-2839.
2. Huang, R., Southall, N., Wang, Y., Yasgar, A., Shinn, P., Jadhav, A., Nguyen, D.T., and Austin, C.P. (2011). The NCGC pharmaceutical collection: a comprehensive resource of clinically approved drugs enabling repurposing and chemical genomics. Sci Transl Med 3, 80ps16.
3. Trychta, K.A., Back, S., Henderson, M.J., and Harvey, B.K. (2018a). KDEL Receptors Are Differentially Regulated to Maintain the ER Proteome under Calcium Deficiency. Cell Rep 25, 1829-1840 e1826.
SEQUENCE No. (1, 2, 3, etc.); […] (e.g., Cells, Incubation, Reagent, etc.); VALUE and DESCRIPTION.
1; Reagent; 5 uL; 1000 SH-SY5Y cells per wells
3; Compound; 23 nL; Control inhibitor / compound library
5; Reagent; 100 nM; Thapsigargin
7; Reagent; 1 uL; 0.5x coelenterazine
8; Detection; Luminescence; ViewLux imaging system
NOTES (numbers refer to sequence above)
1; SH-SY5Y human neuroblastoma cells stably expressing GLuc-SERCaMP (SH-SY5Y-GLuc-ASARTDL) cells were seeded in 1,536 well white tissue culture treated plates (Corning, Cat# 7464) in DMEM-high glucose-sodium pyruvate (ThermoFisher Scientific, Cat #10569) supplemented with 10% bovine growth serum (Hyclone), 10 U/ml penicillin (Gibco), 10 ug/ml streptomycin (Gibco), and 20 mM HEPES.
2; Assay plates were incubated for 5 hour at 37C in a humidified incubator containing 5% CO2.
3; qHTS libraries (23 nl, final concentrations of 1.53 uM, 7.67 uM, 38.3 uM) or controls (neutral control: DMSO, positive control: dantrolene) were added using a Kalypsis pin-tool Robotic System equipped with 1536 pinheads.
4; Cells were then incubated for 16 hours at 37C, 5% CO2.
5; Thapsigargin was added at 100 nM to deplete ER calcium stores.
6; Cells were incubated for 4 hour (37 °C, 5% CO2)
7; Gaussia luciferase in the medium was measured by adding 1 ul of 0.5x coelenterazine (final concentration 0.07x) prepared in Gaussia Luciferase Glow Assay Buffer (Pierce), without addition of the Cell Lysis Buffer Reagent.
8; Luminescence was measured using a ViewLux […] CCD imaging system (Perkin Elmer) equipped with clear filters. […] The same controls were also used for the calculation of the Z' factor, a measure of assay quality control, as previously described (Zhang et al., 1999). […]
% is scaled to controls: 0 for no effect and ±100 for the full control effect.

| Structure (SMILES) | activity change, negative = inhibition [%] |
| --- | --- |
| COc1cccc(Cn2c(=O)c(-c3ccc(F)cc3)nc3cnc(N(C)C)nc32)c1 | 1.1 |
| O=C(Nc1ccccc1)N1CCC2(CC1)CCN(S(=O)(=O)c1ccccc1)CC2 | 20.2 |
| CNc1cc(-c2ccccc2C(F)(F)F)ncn1 | -9.53 |
| Cc1nc2cnc(N(C)C)nc2n(CCC#N)c1=O | -0.95 |
| CN(C)c1ncnc2ccc(-c3cccnc3)cc12 | -7.88 |
| COc1ccccc1-c1nccc(-n2ccnc2)n1 | 1.39 |
| COCC(=O)N1CCC[C@@]2(CCN(C(=O)Nc3ccc(OC)cc3)C2)C1 | 9.22 |
| COc1cc(O)c2c(=O)cc(C)oc2c1CC=C(C)C | 15.2 |
| COc1ccc(NC(=O)N2CC3(CCN(C(C)=O)CC3)C2)cc1 | -6.31 |
| O=c1c(-c2ccc(F)cc2)nc2cnc(Oc3cccc(Cl)c3)nc2n1C1CC1 | 5.39 |
| CC(=O)N1CCC[C@@]2(CCN(Cc3cc(C(F)(F)F)cc(C(F)(F)F)c3)C2)C1 | 55.6 |
| COCCn1c(=O)c(-c2ccc(Cl)cc2)nc2cnc(Oc3cccc(Cl)c3)nc21 | -11 |
| CN(C)c1ncc2nc(-c3ccc(F)cc3)c(=O)n(C[C@H]3CCCO3)c2n1 | 31.4 |
| Cc1ccccc1-c1cncnc1NCc1ccccc1 | 1.06 |
| CN(C)c1ncc2ncc(=O)n(C[C@H]3CCCO3)c2n1 | 55.5 |
| N#Cc1cccc(-c2nc3cnc(Oc4cccc(Cl)c4)nc3n(C3CC3)c2=O)c1 | -19.9 |
| CN(C)c1ccc(-c2cncnc2NCc2cccs2)cc1 | -21.6 |
| CN1CCN(c2cc(-c3ccccc3C(F)(F)F)ncn2)CC1 | -4.14 |
| O=c1cnc2cnc(N3CCOCC3)nc2n1CCc1ccccc1 | 10.6 |
| CNc1cc(-c2ccccc2CN(C)C)ncn1 | 3.74 |

| Structure (SMILES) | activity change, negative = inhibition [%] |
| --- | --- |
| CN(C)c1nc(-c2ccoc2)nc2ccccc12 | -17.9 |
| COc1ccc(NC(=O)N2CC3(CCN(C(=O)c4ccco4)CC3)C2)cc1 | 39.5 |
| COc1ccc(NC(=O)N2CC3(CCN(C(=O)c4c(C)noc4C)CC3)C2)cc1 | 26 |
| Cn1c(=O)c(-c2ccc(Cl)cc2)nc2cnc(Oc3cccc(Cl)c3)nc21 | 13.1 |
| CC(=O)N1CCC2(CCCN(c3ccccc3)C2)CC1 | 50.5 |
| COC(=O)C1C(=O)C(C(=O)/C=C/c2ccco2)C(=O)CC1(C)C (stereo not given) | -12.6 |
| CN(C)c1ncc2ncc(=O)n(Cc3ccc(F)cc3)c2n1 | -21.7 |
| CC(=O)NCCNc1nc(-c2cccnc2)nc2ccccc12 | 31.6 |
| Cc1cccc(CNc2ncnc3ccc(-c4cccnc4)cc23)c1 | -4.36 |
| Cc1cnc(CNc2ccnc(-c3ccccc3C(F)(F)F)n2)cn1 | 41.4 |
| COc1cc2c(cc1OC)C1CCC3=C([C@H](C)OC3=O)N1CC2 (stereo not given in full) | -6.63 |
| CC(=O)NCCNc1ncnc2ccc(-c3cccc(NS(C)(=O)=O)c3)cc12 | -2.2 |
| COc1ccccc1CNc1ccnc(-c2ccoc2)n1 | -4.48 |
| O=c1cnc2cnc(Oc3cccc(Cl)c3)nc2n1C[C@H]1CCCO1 | -12.1 |
| CC(C)=CCC1=C(O)[C@](O)(CC=C(C)C)C(=O)C(C(=O)CC(C)C)=C1O | 51.6 |
| O=C(c1csnn1)N1CCC2(CC1)CN(c1ccccc1)C2 | 33.5 |
| c1cncc(CNc2ccnc(-c3ccc4c(c3)OCO4)n2)c1 | -0.648 |
| O=C(c1ccncc1)N1CCC2(CC1)CCN(c1ccccc1)CC2 | -9.2 |
| CN1CCN(c2ncc3ncc(=O)n(C4CC4)c3n2)CC1 | 6.29 |
| CCNc1ncc2nc(-c3ccc(OC)cc3)c(=O)n(CCOC)c2n1 | -7.06 |
